According to the supplement of paper PMC9254222:
Whole data set: some 1,100 compounds, median “Renilla luciferase signal (cell health) relative to plate median” near 0.97, cut for the highest 2% near 1.6. The list comes from a sample in which the highest values are over-represented; it also holds similar structures and randomly drawn compounds.

System: HEK293T (UBE3A T485A transfected, BAR Wnt reporter)
Test: Renilla luciferase signal (cell health) relative to plate median (fold (linear ratio)); higher = higher Renilla signal
Details: 24 h
How it was run: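 Wnt activity (firefly/Renilla ratio) and cell health (raw Renilla) were read with Dual-Glo luciferase and median-centred plate by plate. HEK293T cells, at 4500 cells/well in white 384-well plates with DMEM plus 10% FBS at 37°C and 5% CO2, carried a transfected BAR firefly luciferase Wnt reporter, TK-Renilla and an expression plasmid. The chemicals were applied by robot at 0.01–100 uM for 24 h, beginning four hours after transfection, and results were averaged across four biological replicates.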

| SMILES | Renilla luciferase signal (concentration: 0.1 uM) | Renilla luciferase signal (concentration: 1 uM) | Renilla luciferase signal (concentration: 10 uM) | Renilla luciferase signal (concentration: 100 uM) | Renilla luciferase signal (concentration: 0.01 uM) |
| --- | --- | --- | --- | --- | --- |
| OCCC(F)(F)C(F)(F)C(F)(F)C(F)(F)C(F)(F)C(F)(F)C(F)(F)C(F)(F)F [1,1,2,2-Tetrahydroperfluoro-1-decanol] | 0.4 | 0.824 | 0.813 | 1.27 |  |
| CCCCCCCCCCCC(=O)OC [Methyl dodecanoate] | 0.884 | 0.792 | 0.85 | 0.89 |  |
| CCCCCCc1ccc(O)cc1O [4-Hexylresorcinol] | 0.881 | 1.04 | 0.888 | 0.0332 |  |
| Cc1occc(=O)c1O [Maltol] | 0.895 | 0.982 | 0.967 | 1.11 |  |
| N[C@@H](Cc1cc(I)c(Oc2ccc(O)c(I)c2)c(I)c1)C(=O)O [3,5,3'-Triiodothyronine] | 0.904 | 1.24 | 2.47 | 2.22 |  |
| CN(C)CCCN1c2ccccc2Sc2ccc(Cl)cc21.Cl [Chlorpromazine hydrochloride] | 1.17 | 1.23 | 1.24 | 0.575 |  |
| CCCCCCCCCC(=O)O [Decanoic acid] | 0.743 | 0.768 | 0.634 | 0.979 |  |
| CC(=O)S[C@H](C(=O)N[C@H]1Cc2ccccc2[C@H]2CCC[C@@H](C(=O)O)N2C1=O)C(C)C [Ilepatril] | 0.879 | 0.836 | 0.857 | 1.53 |  |
| NC(=O)c1nc(-c2cccc(-c3cc(F)ccc3OCC(F)(F)C(F)(F)F)c2)n[n-]1.O.[K+] | 0.946 | 0.78 | 0.498 | 0.0369 |  |
| CCCN(CCC)C(=O)SCC | 0.898 | 1.09 | 0.918 | 2.92 | 0.911 |
| O=C(O)c1ccccc1C(c1ccc(O)cc1)c1ccc(O)cc1 [Phenolphthalin] | 1.11 | 1.1 | 0.958 | 0.886 |  |
| O=c1[nH]c2cc([N+](=O)[O-])c([N+](=O)[O-])cc2[nH]c1=O | 1.01 | 1.02 | 1.09 | 1.96 | 1.11 |
| Cc1ncc(CO)c(CO)c1O [Pyridoxine] | 0.951 | 0.873 | 1 | 1.14 |  |
| CO[C@@H]1COCC[C@@H]1[NH2+][C@@H]1CC[C@@](C(=O)N2CCc3ncc(C(F)(F)F)cc3C2)(C(C)C)C1.O=C([O-])CCC(=O)O | 0.901 | 1.1 | 0.9 | 1.08 |  |
| O=C1CCC(N2C(=O)c3ccccc3C2=O)C(=O)N1 (configuration not stated) [Thalidomide] | 0.78 | 0.818 | 0.85 | 0.675 |  |
| COc1c(Cl)ccc(Cl)c1C(=O)O [Dicamba] | 1.05 | 1.14 | 1.04 | 1.52 | 1.07 |
| CCOC(=O)C(C)(C)Oc1ccc(Cl)cc1 [Clofibrate] | 0.962 | 1.02 | 1.17 | 1.38 |  |
| CCNc1nc(N)nc(Cl)n1 [Deisopropylatrazine] | 0.991 | 0.951 | 0.879 | 0.243 | 0.898 |
| O=C(O)Cc1cc(I)c(Oc2ccc(O)c(I)c2)c(I)c1 [Tiratricol] | 0.92 | 1.07 | 0.852 | 0.382 |  |
| O=C(O)c1cc(/N=N/c2ccc(S(=O)(=O)Nc3ccccn3)cc2)ccc1O [Sulfasalazine] | 0.788 | 0.885 | 0.691 | 0.277 |  |

| SMILES | Renilla luciferase signal (concentration: 0.1 uM) | Renilla luciferase signal (concentration: 1 uM) | Renilla luciferase signal (concentration: 10 uM) | Renilla luciferase signal (concentration: 100 uM) | Renilla luciferase signal (concentration: 0.01 uM) |
| --- | --- | --- | --- | --- | --- |
| CCOc1ccc2[nH]cc(C(=O)NCc3ccccc3)c(=O)c2n1 | 1.05 | 1.12 | 1.22 | 0.85 |  |
| N=C(N)c1ccc(OCCCCCOc2ccc(C(=N)N)cc2)cc1.O=S(=O)(O)CCO.O=S(=O)(O)CCO [Pentamidine isethionate] | 1.02 | 2.37 | 0.453 | 0.0508 |  |
| CC(C)(C)CC(C)(C)c1ccc(O)c(-n2nc3ccccc3n2)c1 [Octrizole] | 1.08 | 1.17 | 1.27 | 1.31 |  |
| O=C(O)c1cccc(N(Cc2cccnc2)c2ccc(OC(F)F)c(OC(F)F)c2)c1 | 1.15 | 1.14 | 1.24 | 0.322 |  |
| CCSC(=O)N(CC(C)C)CC(C)C [Butylate] | 1.15 | 1.07 | 1.09 | 1.59 | 1.09 |
| COc1cc(S(=O)(=O)[O-])c(C)cc1/N=N/c1c(O)ccc2cc(S(=O)(=O)[O-])ccc12.[Na+].[Na+] | 0.934 | 0.936 | 0.887 | 0.502 |  |
| COC(=O)c1ccc(C(=O)OC)cc1 [Dimethyl terephthalate] | 0.95 | 1.09 | 1.01 | 1.36 |  |
| O=C(N[C@@H](Cc1ccccc1)[C@@H](O)C(=O)N1C[C@@H](O)[C@@H](O)C1)c1cc2cc(Cl)ccc2[nH]1 [Ingliforib] | 0.797 | 0.711 | 0.851 | 0.148 |  |
| CC(C)(C)C(O)C(Cc1ccc(Cl)cc1)n1cncn1 (configuration not stated) [Paclobutrazol] | 1.16 | 1.06 | 1.22 | 1.62 | 1.25 |
| C[C@]12CC[C@@H]3c4ccc(O)cc4C[C@@H](CCCCCCCCCS(=O)CCCC(F)(F)C(F)(F)F)[C@H]3[C@@H]1CC[C@@H]2O (some centres not stated) [Fulvestrant] | 1.07 | 1.04 | 1.09 | 0.48 |  |
| [Cl-].[Li+] | 1.03 | 0.97 | 0.953 | 1.14 | 0.945 |
| O=C([O-])c1ccc2c(c1)nc(C(=O)NC1CCN(C3CC3)CC1)n2Cc1cc(-c2ccc(Cl)s2)on1.[Na+] | 0.987 | 0.823 | 0.947 | 0.531 |  |
| [Cl-].[K+] | 0.999 | 1.06 | 1.02 | 1.88 | 1.13 |
| Cn1c(=O)c2[nH]cnc2n(C)c1=O [Theophylline] | 0.944 | 0.973 | 0.911 | 1.09 |  |
| CCNc1cccc(C)c1 [N-Ethyl-3-methylaniline] | 1.02 | 0.916 | 0.98 | 0.872 |  |
| Cn1cc[nH]c1=S [Methimazole] | 0.331 | 0.23 | 0.141 | 2.27 |  |
| O=C(Nc1ccc(Cl)cc1)Nc1ccc(Cl)c(Cl)c1 [Triclocarban] | 1 | 0.895 | 0.408 | 0.021 |  |
| CCOC(=O)CCC(=O)OCC [Diethyl butanedioate] | 0.922 | 0.965 | 0.973 | 1.25 |  |
| Cc1ncc([C@@H](CCCCCCc2ccc3c(n2)NCCC3)CC(=O)O)cn1 | 0.747 | 0.794 | 0.796 | 0.82 |  |
| COCCOCCOC [Bis(2-methoxyethyl) ether] | 1.08 | 1.3 | 1.34 | 1.31 |  |

| SMILES | Renilla luciferase signal (concentration: 0.1 uM) | Renilla luciferase signal (concentration: 1 uM) | Renilla luciferase signal (concentration: 10 uM) | Renilla luciferase signal (concentration: 100 uM) | Renilla luciferase signal (concentration: 0.01 uM) |
| --- | --- | --- | --- | --- | --- |
| CCCCCCCCCCCCCCC [Pentadecane] | 0.808 | 0.899 | 0.973 | 1.16 |  |
| NC(CCCP(=O)(O)O)C(=O)O (racemic) | 0.901 | 1.22 | 1.06 | 2.45 | 0.767 |
| CC[C@H](C)C(=O)O[C@H]1C[C@H](O)C=C2C=C[C@H](C)[C@H](CC[C@@H](O)C[C@@H](O)CC(=O)[O-])[C@H]21.[Na+] [Pravastatin sodium] | 1.01 | 0.866 | 1.1 | 1.15 |  |
| CCN(CC)CCNc1ccc(CNC=O)c2sc3ccc(OC)cc3c(=O)c12 | 0.886 | 0.626 | 0.193 | 0.0173 |  |
| OC[C@H]1O[C@@H]2O[C@H]3[C@H](O)[C@@H](O)[C@@H](O[C@H]4[C@H](O)[C@@H](O)[C@@H](O[C@H]5[C@H](O)[C@@H](O)[C@@H](O[C@H]6[C@H](O)[C@@H](O)[C@@H](O[C@H]7[C@H](O)[C@@H](O)[C@@H](O[C@H]1[C@H](O)[C@H]2O)O[C@@H]7CO)O[C@@H]6CO)O[C@@H]5CO)O[C@@H]4CO)O[C@@H]3CO [alpha-Cyclodextrin] | 1.12 | 1.05 | 1.05 | 1.77 |  |
| CNCc1ccc(NC(=O)c2c[nH]c3c2C(=O)CCC3)cc1 | 0.616 | 0.8 | 0.437 | 0.144 |  |
| CC1(C)CC(N=C=O)CC(C)(CN=C=O)C1 (configuration not stated) [Isophorone diisocyanate] | 0.927 | 0.855 | 0.865 | 0.953 |  |
| CCCCCCCCCCCCCCCCOS(=O)(=O)[O-].[Na+] [Sodium hexyldecyl sulfate] | 1.11 | 1.05 | 1.11 | 0.434 |  |
| Cc1nc(-c2ccccn2)ncc1C(=O)Nn1cc(C)c2cc(F)ccc21 | 0.941 | 0.877 | 1.05 | 1.02 |  |
| Cc1ccc2oc(CN(Cc3ccccc3)C(=O)Nc3c(F)cc(F)cc3F)c(-c3ccc(Cl)cc3)c2c1 | 0.953 | 0.858 | 0.846 | 0.482 |  |
| O=c1ccn(C2OC(COP(=O)(O)OP(=O)(O)OP(=O)(O)O)C(O)C2O)c(=O)[nH]1 (configuration not stated) | 0.813 | 0.949 | 0.922 | 2.08 | 0.681 |
| Nc1ccc(Nc2ccccc2)cc1 [N-Phenyl-1,4-benzenediamine] | 0.905 | 0.984 | 0.71 | 0.204 |  |
| O=C(O)CC(O)(CC(=O)O)C(=O)O [Citric acid] | 0.965 | 0.981 | 1.13 | 1.46 |  |
| CCCCCCCC(=O)O [Octanoic acid] | 0.834 | 0.792 | 0.83 | 1.09 |  |
| CC(=O)Nc1ccc(O)cc1 [Acetaminophen] | 0.68 | 0.735 | 0.812 | 1.3 |  |
| CCc1ccc(O)c(C(C)(C)C)c1 [2-tert-Butyl-4-ethylphenol] | 1.28 | 1.07 | 1.02 | 1.22 |  |
| Cc1cc(C=C2SC(=O)N(c3ccccc3)C2=O)c(C)n1-c1cccnc1 | 1.02 | 1.06 | 0.979 | 0.257 |  |
| CCCCCCCC(=O)OC [Methyl octanoate] | 1.03 | 0.911 | 1.04 | 1.61 |  |
